Measurements: the supplement of paper PMC13380429

Test system: Vero E6 infected with SARS-CoV-2
Experiment: inhibition of SARS-CoV-2 cytopathic effect; higher = more antiviral protection, active = above 15
Details: 48 h

Measured: inhibition of SARS-CoV-2 cytopathic effect

N=C(N)c1ccc(/N=N/Nc2ccc(C(=N)N)cc2)cc1 [diminazene-aceturate]
inactive: 1 nM 0.66% | 8.33 nM -1.51% | 100 nM -3.27% | 833.33 nM -14% | 10000 nM 2.42%

CN(CCCN1c2ccccc2CCc2ccccc21)CC(=O)c1ccc(Cl)cc1 [lofepramine]
inactive: 1 nM 2.35% | 8.33 nM -0.58% | 100 nM 1.56% | 833.33 nM 2.86% | 10000 nM 0.69%

N[C@@H](Cn1ccc(=O)n(Cc2ccccc2C(=O)O)c1=O)C(=O)O
inactive: 1 nM 1.86% | 8.33 nM 3.68% | 100 nM -0.19% | 833.33 nM 1.26% | 10000 nM -0.16%

COc1cccc(-c2ccc([C@@H](Oc3cc(-c4ccc(C[C@H](N)C(=O)O)cc4)nc(N)n3)C(F)(F)F)cc2)c1
inactive: 1 nM -4.34% | 8.33 nM -0.04% | 100 nM 1.61% | 833.33 nM 0.52% | 10000 nM -1.29%

O=C(CCCCCCCC(=O)NCCO)NCCO [adelmidrol]
inactive: 1 nM -2.2% | 8.33 nM 2.3% | 100 nM 5.54% | 833.33 nM -1.21% | 10000 nM 0.2%

CCNCCCNCCCCNCCCNCC
inactive: 1 nM -0.97% | 8.33 nM 1.01% | 100 nM 3.25% | 833.33 nM 3.4% | 10000 nM 11.4%

COc1cc(Nc2c(C#N)cnc3cc(OCCCN4CCN(C)CC4)c(OC)cc23)c(Cl)cc1Cl [bosutinib]
inactive: 1 nM 0.33% | 8.33 nM -1.8% | 100 nM -1.97% | 833.33 nM -8.27% | 10000 nM -7.97%
